The source of these data is PubChem BioAssay AID2238 (Southern Research Specialized Biocontainment Screening …, 2010).

The source made the active and inactive calls. How the calls were made is not given here.

This assay is described as follows: antiviral protection of cells from WNV – synthesized analogs, SAR follow-up (AID 2238). Particulars: West Nile virus CPE inhibition in cells; max CPE inhibition: measured here: maximum CPE inhibition observed, at 40 µM, stronger effect = higher value unless noted; series mostly up to 40 µM.
`Brc1ccc2c(c1)CN1CCCC1=N2` had a max CPE inhibition of 54.9%.
Still for that read-out and setting: in the case of `Cc1cccc2c1-c1sc(C(=O)NCCCN3CCC(C)CC3)cc1CO2` it was 30.6% [measured here: maximum CPE inhibition observed, at 10 µM, stronger effect = higher value]; in that of `O=C(CSc1nc2ccccc2c(=O)n1-c1ccc(Cl)c(Cl)c1)Nc1ccc2c(c1)CCC2`, 63.1%.
Same read-out and setting: to `CCCN1CCN(CCCNC(=O)c2cc3c(s2)-c2c(C)cccc2OC3)CC1` belongs 42.7% [measured here: maximum CPE inhibition observed, at 10 µM, stronger effect = higher value].
For the compound `O=C(CSc1nc2ccccc2c(=O)n1-c1ccccc1)Nc1ccc2c(c1)CCC2`, the max CPE inhibition came out at 72%.
Same read-out and setting: in the case of `CN(C)CCCN1c2ccc([N+](=O)[O-])cc2CCc2cc([N+](=O)[O-])ccc21` it was 80.3% [measured here: maximum CPE inhibition observed, at 20 µM, stronger effect = higher value]; in that of `CC1CC(C)CN(CCCNC(=O)c2cc3c(s2)-c2ccccc2OC3)C1` (stereo not given), 41.1% [measured here: maximum CPE inhibition observed, at 20 µM, stronger effect = higher value].
As to `O=C(CSc1nc2ccccc2c(=O)n1-c1ccccc1F)Nc1ccc2c(c1)CCC2`, the max CPE inhibition was 71.6% [measured here: maximum CPE inhibition observed, at 20 µM, stronger effect = higher value].
On the same count and under the same terms, in the case of `O=C(CSc1nc2ccccc2c(=O)n1-c1ccc(F)cc1F)Nc1ccc(N2CCOCC2)cc1` it was 58% [measured here: maximum CPE inhibition observed, at 80 µM, stronger effect = higher value]; in that of `O=C(CSc1nc2ccccc2c(=O)n1-c1ccc(F)c(Cl)c1)Nc1ccc2c(c1)CCC2`, 65.7% [measured here: maximum CPE inhibition observed, at 20 µM, stronger effect = higher value].
Same read-out and setting: in the case of `OC1c2cc(Br)ccc2N=C2CCCN21` (stereo not given) it was 79.7%; in that of `O=C(CSc1nc2ccccc2c(=O)n1-c1ccc(F)cc1)Nc1ccc2c(c1)CCC2`, 65.2%.
`CC1CCN(CCCNC(=O)c2cc3c(s2)-c2ccccc2OC3)CC1`: the max CPE inhibition is 73.1% [measured here: maximum CPE inhibition observed, at 20 µM, stronger effect = higher value].
In the case of `Cc1cccc2c(=O)n3c(nc12)CCC3`, the compound was classed as inactive and the max CPE inhibition was 1.97%.
Consider `O=c1c2cccc(Cl)c2nc2n1CCC2`, for which the max CPE inhibition worked out at 1.83% and the compound was called inactive.
As for `COc1ccc(-c2csc(N(C(=O)c3ccccc3Cl)C(C)C)n2)cc1`, the result was inactive and the max CPE inhibition was determined as 1.92%.
Regarding `CC1CCCN(CCCNC(=O)c2cc3c(s2)-c2ccccc2OC3)C1` (stereo not given), the max CPE inhibition is 71.4% [measured here: maximum CPE inhibition observed, at 10 µM, stronger effect = higher value].
Same read-out and setting: in the case of `CC1CCCC(C)N1CCCNC(=O)c1cc2c(s1)-c1ccccc1OC2` (stereo not given) it was 77% [measured here: maximum CPE inhibition observed, at 10 µM, stronger effect = higher value].
For `O=C(CSc1nc2ccccc2c(=O)n1-c1ccc(Cl)cc1)Nc1ccc2c(c1)CCC2`, the max CPE inhibition is 45.5% [measured here: maximum CPE inhibition observed, at 20 µM, stronger effect = higher value].
Consider `COc1cccc(-n2c(SCC(=O)Nc3ccc4c(c3)CCC4)nc3ccccc3c2=O)c1`, for which the max CPE inhibition is 26.8% [measured here: maximum CPE inhibition observed, at 20 µM, stronger effect = higher value] and the compound was classed as inactive.
As for `COc1ccc(-c2csc(NC(=O)c3ccccc3F)n2)cc1`, the max CPE inhibition was found to be 1.03% and the result was inactive.
For `COc1ccc(-c2csc(N(CCCN(C)C)C(=O)c3ccccc3C)n2)cc1`, the max CPE inhibition is 60.8% [measured here: maximum CPE inhibition observed, at 80 µM, stronger effect = higher value].
For the compound `O=C(CSc1nc2ccccc2c(=O)n1-c1ccc(F)cc1F)Nc1ccc2c(c1)CCC2`, the max CPE inhibition is 64.8% [measured here: maximum CPE inhibition observed, at 80 µM, stronger effect = higher value].
In the case of `O=C(Nc1nc(-c2ccc(Cl)cc2)cs1)c1ccccc1F`, the max CPE inhibition came to 1.34% and the compound was classed as inactive.
